# Test results: ChEMBL document CHEMBL1201862, “PubChem BioAssay data set” (2004)
# About 2,100 (0.53%) of roughly 400,000 compounds were called active. Not shown: some 14% with an inconclusive outcome. How the calls were made is not given here. This excerpt belongs to a sample that is enriched for actives.
# Target: Ataxin-2 (Homo sapiens) (UniProt Q99700)
# Experiment: qHTS for Inhibitors of ATXN expression.
# Type: functional
# Ataxin-2 (Homo sapiens), sequence (Q99700 whole entry): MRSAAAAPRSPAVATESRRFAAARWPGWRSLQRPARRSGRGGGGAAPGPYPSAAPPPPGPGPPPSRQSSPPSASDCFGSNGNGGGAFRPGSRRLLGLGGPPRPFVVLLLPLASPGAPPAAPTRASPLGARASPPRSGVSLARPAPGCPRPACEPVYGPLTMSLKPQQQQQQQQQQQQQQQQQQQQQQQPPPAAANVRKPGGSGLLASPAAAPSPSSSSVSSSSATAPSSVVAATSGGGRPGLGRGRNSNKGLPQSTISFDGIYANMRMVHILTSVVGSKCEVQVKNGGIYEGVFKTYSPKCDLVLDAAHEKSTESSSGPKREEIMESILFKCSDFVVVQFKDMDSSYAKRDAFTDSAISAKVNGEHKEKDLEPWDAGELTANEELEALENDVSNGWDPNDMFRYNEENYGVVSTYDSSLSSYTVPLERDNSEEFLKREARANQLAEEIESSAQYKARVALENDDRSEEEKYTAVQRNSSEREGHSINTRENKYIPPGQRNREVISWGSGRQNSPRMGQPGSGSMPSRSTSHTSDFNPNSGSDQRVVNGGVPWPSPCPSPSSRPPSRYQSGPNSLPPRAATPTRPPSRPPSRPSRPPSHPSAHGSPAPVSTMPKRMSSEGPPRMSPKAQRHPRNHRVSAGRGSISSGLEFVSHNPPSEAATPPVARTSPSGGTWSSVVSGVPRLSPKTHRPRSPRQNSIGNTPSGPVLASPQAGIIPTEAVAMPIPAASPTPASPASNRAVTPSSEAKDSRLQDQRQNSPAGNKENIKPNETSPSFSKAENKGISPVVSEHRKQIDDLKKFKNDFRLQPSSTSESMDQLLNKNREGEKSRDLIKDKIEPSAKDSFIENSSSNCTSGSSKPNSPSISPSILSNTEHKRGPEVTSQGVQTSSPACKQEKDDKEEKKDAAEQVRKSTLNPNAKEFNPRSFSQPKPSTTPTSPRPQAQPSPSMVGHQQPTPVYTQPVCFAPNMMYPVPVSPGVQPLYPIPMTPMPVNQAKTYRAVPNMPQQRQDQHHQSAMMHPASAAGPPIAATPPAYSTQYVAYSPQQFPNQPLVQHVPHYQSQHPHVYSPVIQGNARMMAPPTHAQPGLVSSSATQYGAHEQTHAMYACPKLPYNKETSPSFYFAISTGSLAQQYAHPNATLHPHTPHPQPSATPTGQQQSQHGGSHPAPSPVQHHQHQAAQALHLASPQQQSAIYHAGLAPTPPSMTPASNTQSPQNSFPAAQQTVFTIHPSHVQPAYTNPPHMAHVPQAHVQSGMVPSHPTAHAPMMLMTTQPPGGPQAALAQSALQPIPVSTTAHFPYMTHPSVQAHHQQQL
row,Compound,Potency
1,O=C(CSc1ccccc1)NCCc1ccc(F)cc1,inactive
2,O=C(CN1CCN(Cc2ccc(F)cc2)CC1)Nc1nc2ccccc2s1,inactive
3,O=C(N/N=C1/C(=O)c2cccc3cccc1c23)c1ccc(Cl)cc1,35.5 µM (active)
4,Cc1ccccc1Nc1cccc2nonc12,inactive
5,Nc1c(C(=O)CSc2ncccn2)c(=O)[nH]c(=O)n1C1CC1,inactive
6,CCOc1ccc(NC(S)=Nc2cccnc2)cc1,inactive
7,Cc1ccc(S(=O)(=O)N[C@H](C(=O)Oc2ccc3c(C(F)(F)F)cc(=O)oc3c2)c2ccccc2)cc1,inactive
8,COc1c(CC=C(C)C)cc(C2CC(=O)c3c(O)cc(O)cc3O2)cc1CC=C(C)C (stereo unspecified),39.8 µM (active)
9,CCCc1nc2c(=O)n(C)c(=O)nc-2n(C)n1,8.44 µM (active)
10,COc1cccc(-c2ccc3c(N)c(C(=O)NCc4ccc(Cl)cc4)sc3n2)c1,inactive
11,CC1=CN2C(=N)/C(=C/c3ccc([N+](=O)[O-])o3)C(=O)N=C2S1,28.2 µM (active)
12,CCn1nc(NC(=O)C(C)(C)C)c2cc3cccc(C)c3nc21,inactive
13,COc1ccc(C2c3c(ncn(CCN4CCOCC4)c3=N)Oc3ccc4ccccc4c32)cc1OC (stereo unspecified),14.1 µM (active)
14,Cc1cc(C)c2c(N)c(C(=O)N/N=C/c3cccnc3)sc2n1,inactive
15,CCn1c(SCC(=O)Nc2cccc(C)c2)nc2nc3c(cc2c1=O)COC(C)(C)C3,inactive
16,CCCCn1c(-c2cccc(C)c2)nc2cc3nc(O)c(C(C)C)nc3cc21,31.6 µM (active)
17,COCCNS(=O)(=O)c1ccc2c3c(cccc13)C(=O)N2C,inactive
18,O=C(Nc1nccs1)c1ccc(-c2ccc([N+](=O)[O-])cc2)o1,inactive
19,Cc1ccc(CNC(=O)c2c(Nc3c(C)cccc3C)sc(C(=O)c3ccccc3)c2N)cc1,39.8 µM (active)
20,Cc1cc(/C=N/NC(=O)Cn2c3ccccc3c(=O)c3ccccc32)c(C)n1-c1ccccc1,inactive
21,COc1ccc(-c2csc(NC(=O)CSc3n[nH]c(N)n3)n2)cc1,inactive
22,CC(C)C(NC(=O)C1CCCCC1)C(=O)NC1CCCC(C)C1C (stereo unspecified),inactive
23,C/C(=N\NC(=O)Cc1csc(N2CCOCC2)n1)c1ccc(Cl)c(Cl)c1,inactive
24,COc1cccc(N(CC(=O)N2CCCCCC2)S(C)(=O)=O)c1,inactive
25,Cc1cc(OCC(=O)OCC(=O)NC2CCCCCC2)ccc1Cl,inactive
26,CCCCc1c(-c2ccc(OC)c(OC)c2)ncn1CCc1ccccc1OC,22.4 µM (active)

row,Compound,Potency
1,O=C(NCc1ccc(S(=O)(=O)Nc2ccccc2Cl)s1)c1ccccc1,inactive
2,COc1ccc(CSc2nc3ccncc3n2Cc2nc(-c3ccc(OC)c(OC)c3)oc2C)cc1,39.8 µM (active)
3,Cc1cccc(-c2nnc(SCc3cc(=O)c4c(C)cc(C)cc4[nH]3)[nH]2)c1,39.8 µM (active)
4,CNC(=O)c1ccc(NC(=O)CC2SC(N3CCCC3)=NC2=O)cc1 (stereo unspecified),inactive
5,Cc1cccn2c(=O)c3cc(C(=O)NCC4CCCO4)c(=N)n(C4CCCC4)c3nc12 (stereo unspecified),inactive
6,COC(=O)C(=C/C(C)=C/c1cccnc1)C(=O)OC,22.4 µM (active)
7,Cn1c(=O)c2nc(NCc3ccccc3)cnc2n(C)c1=O,inactive
8,COCOCCn1cc(CN2CCS(=O)(=O)N(Cc3ccc(-c4ccccc4)cc3)C(CC(C)C)C2=O)nn1 (stereo unspecified),39.8 µM (active)
9,COC(=O)Cc1cnc(NC(=O)CSc2nc(O)cc(C(C)C)n2)s1,inactive
10,Cc1ccc(-c2nn(-c3ccccc3)c3[nH]c(=O)c(CNCc4ccccc4)cc23)cc1,39.8 µM (active)
11,COCCNC(=O)c1ccc(Cn2c(SCC(N)=O)nc3ccccc3c2=O)cc1,inactive
12,COCCCNC(=O)/C(C#N)=C/c1c(N2CCN(c3ccccc3)CC2)nc2ccccn2c1=O,inactive
13,COCCCn1c(C(=O)NCCN2CCOCC2)cc2c(=O)n3ccccc3nc21,inactive
14,CC1CCN(c2ccc3c(c2)S(=O)(=O)c2cccc(C(=O)O)c2C3=O)CC1,inactive
15,O=S1(=O)C=C(Sc2nc3cc(Cl)ccc3o2)c2ccccc21,10 µM (active)
16,CCc1ccccc1NC(=O)c1sc2nc(C)cc(C)c2c1N,inactive
17,O=C(c1ccc(F)cc1)C1CCN(C(=O)c2ccccc2F)CC1,inactive
18,CCOC(=O)c1cc2ccc(OC(=O)c3ccco3)cc2oc1=O,inactive
19,Clc1ccc(-c2nc3cnccn3c2NC2CCCC2)cc1,inactive
20,Nc1ccc(/C=C/C(=O)c2cccs2)cc1,inactive
21,CCc1ccccc1N(CC(=O)NC(C)(C)CC)C(=O)CCC(=O)Nc1nccs1,inactive
22,Cc1ccc(-c2cc(C(=O)NCC3(N(C)C)CCCCC3)c3ccccc3n2)o1,inactive
23,CCCC1=Nc2ncnn2C(c2cccs2)/C1=C(\O)OCC (stereo unspecified),inactive
24,Nc1ccccc1SC(CC(=O)c1ccccc1)c1cccc([N+](=O)[O-])c1 (stereo unspecified),2.82 µM (active)
25,O=C(OC1CCOC1=O)c1cc(-c2cccs2)nc2ccccc12 (stereo unspecified),inactive
26,COc1ccc(CC(=O)Nc2sc3c(c2C(=O)Nc2cccc(Cl)c2)CCCCC3)cc1,28.2 µM (active)

row,Compound,Potency
1,CC(Oc1ccccc1Cl)C(=O)Nc1ccc(S(=O)(=O)N2CCCC2)cc1 (stereo unspecified),35.5 µM (active)
2,COc1cc(/C=C/c2ccc3cccc(O)c3n2)ccc1O,inactive
3,Cc1nc2ccccc2c2oc(C(=O)N3CCC(N4CCCCC4)CC3)cc12,5.62 µM (active)
4,CCCn1c(=O)c(C(=O)Nc2ccccc2C)c(O)c2ccccc21,inactive
5,Cc1cc(C)n(-c2cc(C(C)(C)C)nc3c(-c4ccccc4)cnn23)n1,inactive
6,CCOC(=O)c1c(C)oc2c1c(/C=N/CCO)c(O)c1ccccc12,inactive
7,O=c1c2ccccc2[nH]c2ccc(F)cc12,inactive
8,COc1ccc(C(=O)N[C@H](C(=O)Nc2nc3ccccc3[nH]2)C(C)C)cc1,inactive
9,CCOC(=O)c1c(NC(=O)c2ccc(S(=O)(=O)N3CCC(C)CC3)cc2)sc2c1CCN(C(C)C)C2,inactive
10,Cc1ccc(Nc2nc(N)nc(CSc3nc4ccccc4s3)n2)cc1,39.8 µM (active)
11,Cc1ccc(C(=O)C(C(=O)/C=C/c2ccccc2)=C2SCCCS2)cc1,25.1 µM (active)
12,c1ccc(-c2nc(CN3CCN(c4ccccn4)CC3)c[nH]2)cc1,inactive
13,Oc1c(C(c2ccccn2)N2CCC(Cc3ccccc3)CC2)cc(Cl)c2cccnc12 (stereo unspecified),inactive
14,COc1ccc(C(=O)NCCOc2ccccc2Cl)c(OC)c1OC,inactive
15,COc1cccc(C2C=C(c3ccc(Br)s3)Nc3ncnn32)c1OC (stereo unspecified),inactive
16,O=C1CC2C(=O)NCCN2C(NC(=O)c2ccc(Cl)cc2)=N1 (stereo unspecified),inactive
17,OCCCc1nc2n(n1)C(c1ccccc1)C=C(c1ccccc1)N2 (stereo unspecified),inactive
18,Clc1cccc(CSc2ccc(-c3ccco3)nn2)c1,inactive
19,Oc1ccccc1/C=N/n1c(S)nnc1-c1ccccc1,inactive
20,O=C(Nc1nc2n(n1)C(c1ccccc1)C=C(c1ccc(Cl)cc1)N2)c1ccco1 (stereo unspecified),inactive
21,O=C(COC(=O)c1ccc(Cl)nc1)Nc1ncc(Cl)cc1Cl,inactive
22,COc1ccc(/C=C2/CCCC(CN(C)C)C2=O)cc1 (stereo unspecified),13.4 µM (active)
23,Cc1ccc(C(C(=O)NCC2CCCO2)N(C(=O)c2snc(C(N)=O)c2N)c2ccccc2F)o1 (stereo unspecified),inactive
24,CCN1C(c2ccccc2)=C(c2ccccc2)S/C1=C\C=C1/SC(=S)N(C)C1=O,22.4 µM (active)
25,CCN(CC)c1cc(C)c2cc(NC(=O)c3cccc(F)c3)ccc2n1,39.8 µM (active)
26,O=C(NC(c1ccccc1)c1ccsc1)C1CCN(CCOc2ccc(Cl)cc2Cl)CC1 (stereo unspecified),39.8 µM (active)

row,Compound,Potency
1,CCCN(CCC)CC(O)Cn1cc(/C=C/C(=O)c2ccc(OCC)cc2)c2ccccc21 (stereo unspecified),inactive
2,C=C(C)COc1ccc(-c2[nH]nc(C)c2-c2ccc(Br)cc2)c(O)c1,25.1 µM (active)
3,CC(C)CN(CC(C)C)S(=O)(=O)c1ccc(C(=O)Nc2sc3c(c2C(N)=O)CC(C)(C)NC3(C)C)cc1,inactive
4,COc1ccc(S(=O)(=O)N2CCCC(C(=O)NCCCn3ccnc3)C2)cc1OC (stereo unspecified),inactive
5,CCCCNC(=O)c1cc2c(=O)n3cccc(C)c3nc2n(Cc2ccncc2)c1=N,inactive
6,CC1=C(C)C(=O)N(C(C)CCc2ccccc2)C1=O (stereo unspecified),inactive
7,O=C(c1cnn(-c2ccc(Cl)cc2)c1)c1ccccc1O,inactive
8,O=C(O)c1c2c(nc3ccc(Cl)cc13)CCC2,inactive
9,O=C(CN1C(=O)NC2(CCOc3ccccc32)C1=O)Nc1ccc(F)c(F)c1F (stereo unspecified),inactive
10,Nc1c(C(=O)NCCN2CCOCC2)c2nc3ccccc3nc2n1-c1ccccc1,inactive
11,CC(C)OC(=O)c1ccc(NCc2cc(O)ccc2O)cc1Cl,20 µM (active)
12,CCc1nnc(NS(=O)(=O)c2ccc(Nc3ccc([N+](=O)[O-])c4nonc34)cc2)s1,17.8 µM (active)
13,Cc1ccc(CNC(=O)c2ccc3c(O)c(O)c(-c4ccc(C)cc4)nc3c2)cc1,inactive
14,CN(C(=O)COC(=O)/C=C/c1ccc2ccccc2n1)C1CCS(=O)(=O)C1 (stereo unspecified),inactive
15,NC(=O)C1=CC2C3C=CC2(O)C(=O)OC3O1 (stereo unspecified),16.8 µM (active)
16,NNc1nc(-c2ccccc2)c2ccccc2n1,inactive
17,CCN(CC)c1ccc(/C=N/NC(=O)c2cccc(S(=O)(=O)N3CCOCC3)c2)c(O)c1,inactive
18,Cc1ccccc1-n1c2nc(=O)n(C)c(=O)c-2cc2ccccc21,inactive
19,O=C(COC(=O)c1c2c(nc3ccccc13)/C(=C/c1ccco1)CC2)NC1CCCC1,inactive
20,O=C(O)c1ccc(Nc2nc(-c3cc4ccccc4oc3=O)cs2)cc1O,inactive
21,CCOC(=O)c1ccc(NC(=O)COc2ccccc2CNCCc2ccccc2)cc1,29.9 µM (active)
22,Cc1c(OC(C)C(=O)NCCN2CCOCC2)ccc2c3c(c(=O)oc12)CCC3 (stereo unspecified),inactive
23,COc1ccc(-c2nc(CN3CCC(C(=O)NC4CCCc5ccccc54)CC3)c(C)o2)cc1OC (stereo unspecified),inactive
